# Measurements published in publication PMC7862700, “An all-to-all approach to the identification of sequence-specific readers for epigenetic DNA modifications on cytosine”.
# Legend:
# Experiment in all cases: DAPPL (digital affinity profiling via proximity ligation, sequencing); 10 mM Tris-HCl pH 7.5, 50 mM NaCl, 1 mM DTT, 4% glycerol, room temperature, 30 min; GST-TFs on glutathione beads, 16-mer random dsDNA library, 0.1% formaldehyde crosslink after washing; high values mean tight binding
# Conditions in all cases: protein: recombinant; tags: N-terminal GST; dsDNA, one strand shown
# FLI1 = molecular target: T1, FLI1 (Homo sapiens, UniProt Q01543 1-452)
# T1 sequence: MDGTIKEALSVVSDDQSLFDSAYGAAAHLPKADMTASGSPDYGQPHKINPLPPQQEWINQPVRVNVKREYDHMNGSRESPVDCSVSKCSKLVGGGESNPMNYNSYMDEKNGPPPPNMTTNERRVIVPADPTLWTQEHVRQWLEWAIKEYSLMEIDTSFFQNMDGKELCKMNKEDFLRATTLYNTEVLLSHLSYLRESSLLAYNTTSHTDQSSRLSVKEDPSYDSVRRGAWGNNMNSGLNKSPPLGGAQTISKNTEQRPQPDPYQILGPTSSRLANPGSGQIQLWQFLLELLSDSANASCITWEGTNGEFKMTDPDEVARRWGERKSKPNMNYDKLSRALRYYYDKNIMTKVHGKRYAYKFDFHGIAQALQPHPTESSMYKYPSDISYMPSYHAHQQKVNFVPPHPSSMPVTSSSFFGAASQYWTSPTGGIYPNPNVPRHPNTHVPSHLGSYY
# Method in brief: (§1)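 Human transcription factors were made in yeast as GST fusions, captured on glutathione beads and barcoded with DNA. With a tag-only sample included, the pool was incubated with 200 nmole of a random double-stranded 16-mer DNA library in Tris/NaCl/DTT/glycerol buffer at room temperature for 30 min, then crosslinked with 0.1% formaldehyde after washing, ligated by proximity, amplified and sequenced. For binding signal, each hexamer's read frequency for a factor is divided by its frequency for the tag-only sample.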
# ELK1 = molecular target: T2, ELK1 (Homo sapiens, UniProt P19419 1-428)
# T2 sequence: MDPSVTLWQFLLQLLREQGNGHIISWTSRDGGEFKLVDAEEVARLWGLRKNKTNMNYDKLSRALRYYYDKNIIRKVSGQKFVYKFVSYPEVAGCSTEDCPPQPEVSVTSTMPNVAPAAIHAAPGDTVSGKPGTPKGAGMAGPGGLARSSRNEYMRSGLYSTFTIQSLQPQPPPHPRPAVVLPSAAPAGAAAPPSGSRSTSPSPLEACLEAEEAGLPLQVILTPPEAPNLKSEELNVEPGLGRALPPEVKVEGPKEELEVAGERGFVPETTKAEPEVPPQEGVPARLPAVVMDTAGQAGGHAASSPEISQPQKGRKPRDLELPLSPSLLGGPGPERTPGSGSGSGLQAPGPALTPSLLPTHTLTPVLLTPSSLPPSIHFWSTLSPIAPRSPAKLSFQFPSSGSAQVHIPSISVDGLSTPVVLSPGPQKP
# Method in brief: as §1
# GABPA = molecular target: T3, GABPA (Homo sapiens, UniProt Q06546 1-454)
# T3 sequence: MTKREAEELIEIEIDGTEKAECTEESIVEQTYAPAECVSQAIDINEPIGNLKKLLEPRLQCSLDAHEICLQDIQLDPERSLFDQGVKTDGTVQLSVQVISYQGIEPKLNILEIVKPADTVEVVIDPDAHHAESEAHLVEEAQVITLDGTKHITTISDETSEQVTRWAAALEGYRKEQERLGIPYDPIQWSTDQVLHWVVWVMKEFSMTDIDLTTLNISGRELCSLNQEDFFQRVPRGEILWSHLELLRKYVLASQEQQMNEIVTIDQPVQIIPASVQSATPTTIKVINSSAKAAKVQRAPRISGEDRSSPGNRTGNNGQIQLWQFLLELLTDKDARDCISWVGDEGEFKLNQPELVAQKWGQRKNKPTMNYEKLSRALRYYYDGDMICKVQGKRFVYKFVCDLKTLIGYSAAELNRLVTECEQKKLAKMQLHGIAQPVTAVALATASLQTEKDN
# Method in brief: as §1
# ERG = molecular target: T4, ERG (Homo sapiens, UniProt P11308 1-479)
# T4 sequence: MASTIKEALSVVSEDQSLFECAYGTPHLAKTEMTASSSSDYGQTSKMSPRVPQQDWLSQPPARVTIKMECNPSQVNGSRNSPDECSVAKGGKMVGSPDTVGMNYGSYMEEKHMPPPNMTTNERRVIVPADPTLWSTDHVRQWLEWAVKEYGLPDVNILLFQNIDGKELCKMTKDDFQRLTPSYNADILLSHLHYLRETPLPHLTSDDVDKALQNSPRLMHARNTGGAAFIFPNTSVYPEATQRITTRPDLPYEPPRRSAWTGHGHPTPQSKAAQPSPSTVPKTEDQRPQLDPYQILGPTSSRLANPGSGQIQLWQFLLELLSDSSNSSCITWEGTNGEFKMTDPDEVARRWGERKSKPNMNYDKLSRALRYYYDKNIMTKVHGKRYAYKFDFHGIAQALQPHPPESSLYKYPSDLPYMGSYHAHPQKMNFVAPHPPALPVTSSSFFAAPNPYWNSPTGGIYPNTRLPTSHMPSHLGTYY
# Method in brief: as §1
# ELF1 = ELF1 (Homo sapiens, UniProt P32519 1-619)
# Sequence of ELF1 (P32519 whole entry): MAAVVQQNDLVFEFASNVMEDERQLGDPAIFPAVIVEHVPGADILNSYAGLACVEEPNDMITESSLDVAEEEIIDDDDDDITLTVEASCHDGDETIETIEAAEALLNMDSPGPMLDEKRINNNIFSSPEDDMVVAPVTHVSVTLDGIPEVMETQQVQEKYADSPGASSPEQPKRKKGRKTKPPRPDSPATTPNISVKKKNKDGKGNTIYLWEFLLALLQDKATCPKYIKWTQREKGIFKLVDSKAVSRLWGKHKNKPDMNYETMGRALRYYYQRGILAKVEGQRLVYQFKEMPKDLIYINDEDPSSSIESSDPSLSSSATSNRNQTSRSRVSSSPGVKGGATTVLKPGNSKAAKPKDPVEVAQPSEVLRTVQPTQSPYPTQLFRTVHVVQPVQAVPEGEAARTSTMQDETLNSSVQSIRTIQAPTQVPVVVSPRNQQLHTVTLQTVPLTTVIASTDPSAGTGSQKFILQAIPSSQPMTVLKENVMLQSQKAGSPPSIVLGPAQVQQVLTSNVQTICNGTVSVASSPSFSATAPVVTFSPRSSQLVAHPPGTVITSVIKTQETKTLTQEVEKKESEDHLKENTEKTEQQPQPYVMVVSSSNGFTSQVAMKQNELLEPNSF
# Method in brief: as §1
# EHF = molecular target: T5, EHF (Homo sapiens, UniProt Q9NZC4 1-300)
# T5 sequence: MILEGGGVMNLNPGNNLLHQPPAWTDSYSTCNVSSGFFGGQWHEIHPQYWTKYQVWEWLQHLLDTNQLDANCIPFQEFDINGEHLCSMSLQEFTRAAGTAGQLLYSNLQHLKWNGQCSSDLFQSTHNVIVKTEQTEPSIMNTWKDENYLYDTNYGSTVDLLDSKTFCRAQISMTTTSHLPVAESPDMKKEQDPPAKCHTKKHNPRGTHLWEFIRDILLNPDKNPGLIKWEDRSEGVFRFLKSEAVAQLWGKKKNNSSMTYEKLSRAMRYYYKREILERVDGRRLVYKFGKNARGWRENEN
# Method in brief: as §1
# SPI1 = SPI1 (Homo sapiens, UniProt P17947 1-270)
# Method in brief: as §1
# SPIB = SPIB (Homo sapiens, UniProt Q01892 1-262)
# Sequence of SPIB (Q01892 whole entry): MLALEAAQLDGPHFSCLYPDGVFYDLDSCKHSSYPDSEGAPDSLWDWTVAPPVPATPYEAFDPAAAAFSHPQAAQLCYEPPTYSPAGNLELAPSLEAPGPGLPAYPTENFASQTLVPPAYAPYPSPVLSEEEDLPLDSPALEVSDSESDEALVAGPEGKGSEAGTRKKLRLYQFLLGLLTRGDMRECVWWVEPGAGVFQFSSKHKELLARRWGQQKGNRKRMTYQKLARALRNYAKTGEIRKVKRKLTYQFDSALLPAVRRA
# Method in brief: as §1
# ELK3 = molecular target: T6, ELK3 (Homo sapiens, UniProt P41970 1-407)
# T6 sequence: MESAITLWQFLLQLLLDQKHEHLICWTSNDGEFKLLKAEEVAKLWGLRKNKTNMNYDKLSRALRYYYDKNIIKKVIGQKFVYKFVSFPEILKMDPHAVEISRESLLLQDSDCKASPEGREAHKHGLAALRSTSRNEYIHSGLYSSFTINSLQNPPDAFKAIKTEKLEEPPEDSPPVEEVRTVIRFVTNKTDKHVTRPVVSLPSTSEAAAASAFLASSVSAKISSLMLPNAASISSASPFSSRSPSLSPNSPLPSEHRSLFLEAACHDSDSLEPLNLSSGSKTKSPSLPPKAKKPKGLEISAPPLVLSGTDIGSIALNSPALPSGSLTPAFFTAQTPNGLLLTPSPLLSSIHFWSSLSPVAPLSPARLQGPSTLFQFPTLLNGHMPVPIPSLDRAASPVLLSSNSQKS
# Method in brief: as §1
# FEV = molecular target: T7, FEV (Homo sapiens, UniProt Q99581 1-238)
# T7 sequence: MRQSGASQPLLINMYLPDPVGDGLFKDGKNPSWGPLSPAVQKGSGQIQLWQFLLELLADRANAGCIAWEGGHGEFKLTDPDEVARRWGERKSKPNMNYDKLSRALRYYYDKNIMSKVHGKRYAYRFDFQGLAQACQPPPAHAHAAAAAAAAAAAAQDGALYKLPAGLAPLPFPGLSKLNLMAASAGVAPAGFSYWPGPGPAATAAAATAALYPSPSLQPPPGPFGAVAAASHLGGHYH
# Method in brief: as §1
# ETV5 = ETV5 (Homo sapiens, UniProt P41161 1-510)
# Sequence of ETV5 (P41161 whole entry): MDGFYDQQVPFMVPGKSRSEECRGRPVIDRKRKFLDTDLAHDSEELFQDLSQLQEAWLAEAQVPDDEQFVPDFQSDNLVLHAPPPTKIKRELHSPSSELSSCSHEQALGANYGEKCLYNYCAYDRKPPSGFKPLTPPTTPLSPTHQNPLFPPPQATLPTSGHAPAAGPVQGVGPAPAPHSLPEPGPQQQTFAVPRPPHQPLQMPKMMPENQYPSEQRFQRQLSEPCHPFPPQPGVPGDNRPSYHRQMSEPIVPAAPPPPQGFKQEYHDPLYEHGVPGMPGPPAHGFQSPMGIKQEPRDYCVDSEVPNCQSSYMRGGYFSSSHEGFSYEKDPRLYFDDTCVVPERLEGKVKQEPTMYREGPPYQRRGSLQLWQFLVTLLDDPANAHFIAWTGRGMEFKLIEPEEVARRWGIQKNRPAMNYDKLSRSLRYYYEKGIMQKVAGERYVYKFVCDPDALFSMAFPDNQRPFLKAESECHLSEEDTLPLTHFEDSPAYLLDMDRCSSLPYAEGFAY
# Method in brief: as §1
# SPIC = molecular target: T8, SPIC (Homo sapiens, UniProt Q8N5J4 1-248)
# T8 sequence: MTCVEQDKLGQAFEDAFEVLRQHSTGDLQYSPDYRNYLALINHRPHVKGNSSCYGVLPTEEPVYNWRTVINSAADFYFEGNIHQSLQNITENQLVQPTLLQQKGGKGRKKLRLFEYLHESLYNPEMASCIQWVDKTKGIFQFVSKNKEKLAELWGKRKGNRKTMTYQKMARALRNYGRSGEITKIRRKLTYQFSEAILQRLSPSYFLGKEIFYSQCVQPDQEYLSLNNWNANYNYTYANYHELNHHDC
# Method in brief: as §1
# ELF4 = ELF4 (Homo sapiens, UniProt Q99607 1-663)
# Sequence of ELF4 (Q99607 whole entry): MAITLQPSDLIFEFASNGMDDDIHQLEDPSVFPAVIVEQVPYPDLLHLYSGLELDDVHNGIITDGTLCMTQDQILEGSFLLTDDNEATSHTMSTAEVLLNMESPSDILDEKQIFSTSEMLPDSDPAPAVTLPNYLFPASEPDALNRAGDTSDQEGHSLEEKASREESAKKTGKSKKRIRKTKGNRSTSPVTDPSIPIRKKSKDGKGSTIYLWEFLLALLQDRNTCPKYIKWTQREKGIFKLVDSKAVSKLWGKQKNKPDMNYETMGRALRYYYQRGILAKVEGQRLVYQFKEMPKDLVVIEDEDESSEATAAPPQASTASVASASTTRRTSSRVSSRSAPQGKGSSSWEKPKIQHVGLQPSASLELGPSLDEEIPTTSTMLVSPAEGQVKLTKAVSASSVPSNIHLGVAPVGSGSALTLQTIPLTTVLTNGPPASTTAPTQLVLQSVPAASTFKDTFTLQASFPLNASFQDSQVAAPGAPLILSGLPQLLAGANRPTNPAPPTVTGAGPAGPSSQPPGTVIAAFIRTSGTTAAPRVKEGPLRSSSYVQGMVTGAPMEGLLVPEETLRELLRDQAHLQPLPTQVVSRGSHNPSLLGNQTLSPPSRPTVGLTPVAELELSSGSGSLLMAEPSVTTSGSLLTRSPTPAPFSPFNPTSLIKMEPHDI
# Method in brief: as §1
# ELK4 = molecular target: T9, ELK4 (Homo sapiens, UniProt P28324-2 1-405)
# T9 sequence: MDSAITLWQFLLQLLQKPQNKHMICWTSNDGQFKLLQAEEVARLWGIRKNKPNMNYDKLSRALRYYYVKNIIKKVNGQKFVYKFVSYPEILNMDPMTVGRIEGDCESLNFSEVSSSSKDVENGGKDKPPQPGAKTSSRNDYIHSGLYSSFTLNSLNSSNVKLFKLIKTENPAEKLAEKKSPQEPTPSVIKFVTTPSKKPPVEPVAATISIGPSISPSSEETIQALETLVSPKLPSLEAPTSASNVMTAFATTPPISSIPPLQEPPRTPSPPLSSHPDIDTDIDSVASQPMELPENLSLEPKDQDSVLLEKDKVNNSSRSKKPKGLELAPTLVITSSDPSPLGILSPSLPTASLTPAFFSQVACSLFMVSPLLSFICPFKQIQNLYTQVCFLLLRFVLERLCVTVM
# Method in brief: as §1
# ETV2 = molecular target: T10, ETV2 (Homo sapiens, UniProt O00321 1-342)
# T10 sequence: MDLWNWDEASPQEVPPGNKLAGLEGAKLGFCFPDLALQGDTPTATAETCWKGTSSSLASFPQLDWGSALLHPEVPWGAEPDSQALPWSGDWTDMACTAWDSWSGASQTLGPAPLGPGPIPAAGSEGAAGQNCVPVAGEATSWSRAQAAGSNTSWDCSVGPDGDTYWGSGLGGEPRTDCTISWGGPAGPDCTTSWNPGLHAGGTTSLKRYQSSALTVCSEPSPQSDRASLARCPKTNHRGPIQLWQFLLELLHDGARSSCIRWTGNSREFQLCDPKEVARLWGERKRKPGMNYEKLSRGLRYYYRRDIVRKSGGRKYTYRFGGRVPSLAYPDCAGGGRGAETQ
# Method in brief: as §1
# ELF3 = molecular target: T11, ELF3 (Homo sapiens, UniProt P78545 1-371)
# T11 sequence: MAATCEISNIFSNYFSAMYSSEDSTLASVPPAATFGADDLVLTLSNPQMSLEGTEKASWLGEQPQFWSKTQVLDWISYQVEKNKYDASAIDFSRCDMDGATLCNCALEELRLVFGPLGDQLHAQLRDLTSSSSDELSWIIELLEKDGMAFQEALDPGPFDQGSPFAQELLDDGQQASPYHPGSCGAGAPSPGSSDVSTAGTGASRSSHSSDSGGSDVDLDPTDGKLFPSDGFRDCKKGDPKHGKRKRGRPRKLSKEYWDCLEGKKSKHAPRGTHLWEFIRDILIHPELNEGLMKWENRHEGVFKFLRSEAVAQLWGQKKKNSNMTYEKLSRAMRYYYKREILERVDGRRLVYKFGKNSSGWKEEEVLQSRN
# Method in brief: as §1
# CRX = CRX (Homo sapiens, UniProt O43186 1-299)
# Sequence of CRX (O43186 whole entry): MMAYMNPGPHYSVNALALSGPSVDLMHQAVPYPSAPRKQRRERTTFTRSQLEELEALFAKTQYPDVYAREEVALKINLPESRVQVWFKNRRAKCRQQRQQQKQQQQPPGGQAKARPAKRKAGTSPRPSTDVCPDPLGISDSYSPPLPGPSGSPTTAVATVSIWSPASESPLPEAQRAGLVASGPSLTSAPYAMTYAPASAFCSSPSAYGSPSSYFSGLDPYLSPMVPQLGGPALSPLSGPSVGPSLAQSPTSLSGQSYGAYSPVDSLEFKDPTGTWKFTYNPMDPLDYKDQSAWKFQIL
# Method in brief: as §1
# ETV1 = ETV1 (Homo sapiens, UniProt P50549 1-477)
# Sequence of ETV1 (P50549 whole entry): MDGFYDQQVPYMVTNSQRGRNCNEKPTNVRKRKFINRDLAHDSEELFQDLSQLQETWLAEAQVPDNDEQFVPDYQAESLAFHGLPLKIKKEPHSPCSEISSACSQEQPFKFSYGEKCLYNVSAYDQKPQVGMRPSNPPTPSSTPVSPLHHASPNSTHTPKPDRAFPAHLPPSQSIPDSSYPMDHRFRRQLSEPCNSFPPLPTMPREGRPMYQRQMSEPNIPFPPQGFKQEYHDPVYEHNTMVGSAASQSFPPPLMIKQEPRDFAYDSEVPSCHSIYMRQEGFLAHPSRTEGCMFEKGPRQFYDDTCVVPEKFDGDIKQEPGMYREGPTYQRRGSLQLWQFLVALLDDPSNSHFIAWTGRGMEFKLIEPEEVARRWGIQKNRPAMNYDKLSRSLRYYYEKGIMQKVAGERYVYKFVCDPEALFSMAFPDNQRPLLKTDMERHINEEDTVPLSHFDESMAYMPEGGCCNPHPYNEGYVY
# Method in brief: as §1
sequence,measurement,setting,value
TGTATA,binding signal,FLI1,"1.08 fold enrichment (6-mer frequency, TF over GST control)"
same,binding signal,ELK1,"1.11 fold enrichment (6-mer frequency, TF over GST control)"
same,binding signal,GABPA,"1.02 fold enrichment (6-mer frequency, TF over GST control)"
same,binding signal,ERG,"1.03 fold enrichment (6-mer frequency, TF over GST control)"
same,binding signal,ELF1,"1.04 fold enrichment (6-mer frequency, TF over GST control)"
same,binding signal,EHF,"1.18 fold enrichment (6-mer frequency, TF over GST control)"
same,binding signal,SPI1,"1.03 fold enrichment (6-mer frequency, TF over GST control)"
same,binding signal,SPIB,"1.19 fold enrichment (6-mer frequency, TF over GST control)"
same,binding signal,ELK3,"1.15 fold enrichment (6-mer frequency, TF over GST control)"
same,binding signal,FEV,"1.02 fold enrichment (6-mer frequency, TF over GST control)"
same,binding signal,ETV5,"1.15 fold enrichment (6-mer frequency, TF over GST control)"
same,binding signal,SPIC,"1.07 fold enrichment (6-mer frequency, TF over GST control)"
same,binding signal,ELF4,"1.06 fold enrichment (6-mer frequency, TF over GST control)"
same,binding signal,ELK4,"1.22 fold enrichment (6-mer frequency, TF over GST control)"
same,binding signal,ETV2,"1.04 fold enrichment (6-mer frequency, TF over GST control)"
same,binding signal,ELF3,"1.02 fold enrichment (6-mer frequency, TF over GST control)"
same,binding signal,CRX,"1.03 fold enrichment (6-mer frequency, TF over GST control)"
same,binding signal,ETV1,"1.16 fold enrichment (6-mer frequency, TF over GST control)"
